# Screening results (PubChem)
# TDP1 cell CPT – growth inhibition of DT40 Tdp1-/-;hTDP1 cells with camptothecin (screen for TDP1 inhibitors) | chicken DT40 Tdp1-/-;hTDP1 cells + 20 nM CPT, ATP luminescence, 48 h | Potency, µM (doses to about 46.2 µM), inactives show at the highest dose activity change, negative = growth inhibition, actives largely listed as inhibitors | actives 12% (n = 420,000) | AID 686979; further: potency means the concentration at half of the fitted maximal effect; on the % scale 0 is the no-effect control and ±100 the full control effect; nearly all actives have a fitted effect of over 55% in size
#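 Chicken DT40 Tdp1-/- cells stably complemented with human TDP1 were seeded at 400 cells/well in medium containing 20 nM camptothecin, exposed to pin-transferred compounds, and grown at 37 °C for at least 48 hr. Viability was read as ATP luminescence.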
# D3 antag – D3 dopamine receptor (human) antagonism; D3R cells, DiscoveRx beta-arrestin luminescence, antagonist mode; active compounds read low; max response, negative = inhibition, %; actives 2.5% (n = 360,000); in the data active means max response below about -50%; inconclusive means no clear call, values can overlap the other calls; further: on the % scale 0 is the no-effect control and ±100 the full control effect
# Target sequence (P35462 whole entry, looked up): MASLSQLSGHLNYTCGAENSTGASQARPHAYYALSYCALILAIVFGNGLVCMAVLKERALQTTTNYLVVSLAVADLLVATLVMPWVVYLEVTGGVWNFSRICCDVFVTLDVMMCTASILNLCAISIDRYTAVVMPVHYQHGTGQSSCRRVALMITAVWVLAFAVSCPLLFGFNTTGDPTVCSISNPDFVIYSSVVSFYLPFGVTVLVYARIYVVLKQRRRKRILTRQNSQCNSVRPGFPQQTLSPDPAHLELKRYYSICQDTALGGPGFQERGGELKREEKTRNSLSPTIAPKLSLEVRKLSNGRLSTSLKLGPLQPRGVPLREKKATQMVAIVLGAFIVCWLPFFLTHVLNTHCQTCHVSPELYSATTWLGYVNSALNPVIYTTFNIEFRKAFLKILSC
#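 Cells expressing the human receptor were seeded at 1500 cells/well, incubated overnight at 37 degrees C in 5% CO2, then exposed to library compounds with dopamine controls for 90 minutes at 37 degrees C before luminescent detection.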
# D3 ag – D3 dopamine receptor (human) agonism | actives 0.58% (n = 410,000) | P35462 | D3R DiscoveRx beta-arrestin cells, luminescence, 90 min | max activation, %; in the data active means max activation above about 30%; further: 0% is about no effect
#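 Agonist mode: compounds and dopamine controls were applied to plated cells for 90 min at 37 degrees C after an overnight attachment at 1500 cells/well. Luminescent read-out followed 30 - 60 minutes at room temperature with DiscoveRx detection reagent.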
# DT40 TDP1 no CPT – qHTS for Inhibitors of human tyrosyl-DNA phosphodiesterase 1 (TDP1): qHTS in cells in absence of CPT. DT40 Tdp1-/- hTDP1 cells, no CPT, ATP luminescence, 48 h. actives 15% (n = 420,000). Potency, µM (doses to about 46.2 µM), for inactives: at the highest dose activity change, negative = growth inhibition, hits mostly inhibitors; further: potency means the concentration at half of the fitted maximal effect; on the % scale 0 is the no-effect control and ±100 the full control effect; nearly all actives have a fitted effect of over 55% in size
#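 Growth of hTDP1-complemented DT40 Tdp1-knockout cells is measured by ATP luminescence after at least 48 hr compound exposure at 37 °C, with DMSO substituting for the 20 nM CPT used in the parallel screen.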
# ClpP mod – qHTS Assay for Activators of ClpP | actives 1.9% (n = 340,000) | Potency, µM (doses to about 57.5 µM), without a hit: at the highest dose activity change, negative = active | ATP-dependent Clp protease proteolytic subunit (Bacillus subtilis (strain 168)), P80244 | AID 651965, 2013 | purified B. subtilis ClpP, FRET peptide cleavage, 20 min; active means well fitted falling curve with a large enough effect; inconclusive means small, poorly fitted or top-dose-only effect; inactive means no such curve, though single readings can be large or run the other way; further: potency means the concentration at half of the fitted maximal effect; the source files actives as falling curves though it sought activators and does not explain the sign; nearly all actives have a fitted effect of over 65% in size
# Target sequence (P80244 whole entry, looked up): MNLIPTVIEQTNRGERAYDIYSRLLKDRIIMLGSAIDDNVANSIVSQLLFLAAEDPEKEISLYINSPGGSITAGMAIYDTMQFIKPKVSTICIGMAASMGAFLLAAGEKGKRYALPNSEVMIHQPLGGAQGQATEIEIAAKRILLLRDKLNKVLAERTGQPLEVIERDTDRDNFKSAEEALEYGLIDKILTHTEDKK
#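 FRET quenching reversal measured ClpP activation: 10 microg/mL B. subtilis ClpP at pH 8 with the FRET-FV decapeptide, read at 430 nm after 320 nm excitation. The 20-min minus 0-min signal was scaled between DMSO/no-enzyme wells and ADEP (5.8 microM final).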
# IL-1B inflam inh – inflammasome signaling inhibition, IL-1 beta readout | THP-1 LPS/ATP IL-1B secretion, AlphaLISA, 16 h; active compounds read low | activity change, % at 57.5 µM | actives 4.7% (n = 360,000) | AID 743279; in the data active means activity change below about -50%; inconclusive means mostly about -30% to -49%; further: on the % scale 0 is the no-effect control and ±100 the full control effect
#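 Secreted IL-1B measured by AlphaLISA bead assay after 16 h compound exposure of THP-1 cells; compounds (final up to 57.5 uM) added 1 h before LPS (250 ng/mL) and ATP (1.25 mM) stimulation; lower signal means less secretion.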
# An asterisk follows results filed as active; i = inactive; ? = inconclusive; · = no result shown; [ ] = dose if it differs, or a comment. A selection: hits, their analogues and other compounds. The true share with any hit is near 21%. Unless noted, the call rests on the fitted dose curve; in most records, active means well fitted inhibition curve with a large enough effect; inconclusive means small, poorly fitted or top-dose-only effect; inactive means flat fitted curve, though single readings scatter.
SMILES,TDP1 cell CPT,D3 antag,D3 ag,DT40 TDP1 no CPT,ClpP mod,IL-1B inflam inh
CCOC(=O)c1[nH]c(C)c(CCC(=O)N2CCN(c3cc(Cl)ccc3C)CC2)c1C,?,·,1,23µM*,-4%,·
COc1ccccc1/C=C/c1cnccn1,-5%,·,·,?,-14%,·
CCCCCN(C(=O)CCC(=O)OCC(=O)N(CC#N)c1ccccc1)c1c(N)n(CCCC)c(=O)[nH]c1=O,-3%,-54*,0,-5%,-2%,6
O=C(Nc1nc(C2C3CC4CC(C3)CC2C4)cs1)c1cc2cc([N+](=O)[O-])ccc2oc1=O (centres undefined),12µM*,-5,-2,9.2µM*,-4%,12
COCCNC(=O)COC(=O)c1cccnc1SC,18µM*,6,17,-108%,·,20
Cc1ccc(NC(=O)c2sc3nc4c(c(-c5ccco5)c3c2N)CCC4)cc1,?,-19,-5,?,-1%,8
COc1cccc(N2CC(NC(=O)c3ccc(S(=O)(=O)N4CCCC4)cc3)CC2=O)c1 (centres undefined),-13%,·,-4,-28%,-1%,·
CCN(C(=O)c1cn(CC)c(=O)c2cc(OC)c(OC)cc12)c1ccc(C)c(C)c1,23µM*,·,-8,?,-2%,·
COc1cc2c(cc1OC)C1(Nc3c-2c(Cc2ccccc2)nn3-c2ccccc2)C(=O)Nc2ccccc21 (centres undefined),?,-2,2,23µM*,-1%,-18
N#Cc1ccc(S(=O)(=O)N2CCCCC2c2cc(C(=O)N3CCOCC3)no2)cc1 (centres undefined),-5%,0,-1,-18%,0%,10
COC(=O)c1ccc(Cn2cc(Cl)cn2)cc1,-12%,-11,-1,-6%,2%,?
Cc1ccc(NC(=O)Nc2ccc3c(c2)OCO3)c(OC(F)F)c1,-1%,-28,-6,-14%,-2%,i
CCC(C)n1c(SCC(=O)Nc2ccccc2C(F)(F)F)nc2ccsc2c1=O (centres undefined),-19%,27,18,-20%,0%,-1
CC(C)Oc1ccc(CNC(=O)c2ccc(CN3CC(=O)N4CCCCC4C3=O)cc2)cc1 (centres undefined),0%,·,-15,-4%,-1%,·
C[C@H]1CN([C@@H](C)CO)C(=O)c2cccc(NC(=O)Nc3ccc(C(F)(F)F)cc3)c2O[C@H]1CN(C)C,21µM*,-15,-3,?,-20%,-9
CC1=C(C(=O)OCc2ccc(C)cc2)C(c2ccccc2C(F)(F)F)CC(=O)N1 (centres undefined),23µM*,·,-2,21µM*,-1%,·
CCOC(=O)c1c(CCl)nc2ccccc2c1-c1ccccc1,13µM*,5,-1,23µM*,·,-19
COC(=O)C[C@@H]1C[C@H]2c3cc(NC(=O)C4CCC4)ccc3O[C@H]2[C@@H](CO)O1,-2%,-17,0,-5%,0%,10
O=c1[nH]c(C2CCCN(S(=O)(=O)c3ccc(F)cc3)C2)nc2c1nnn2Cc1ccc(F)cc1 (centres undefined),-14%,2,-7,?,·,-2
O=C(N/N=C/c1cccs1)c1cc(-c2ccc3ccccc3c2)n[nH]1,?,22,2,21µM*,28%,?
CCCCN1CC[C@H]2C=CC[C@@H](C(=O)NCc3cccnc3)[C@H]2C1=O,2%,·,·,5%,0%,·
Cc1cc(N2CCCCC2)nc(SCC(=O)c2ccccc2)n1,?,?,-7,12µM*,-1%,-27
CNc1nc(NCc2ccc(C)cc2C)c2sccc2n1,18µM*,13,-6,6.5µM*,-22%,-8
CCc1c(C)sc2c1CCN(C(=O)Nc1ccccc1Cl)C2c1ccc(OC)cc1 (centres undefined),?,·,-2,15µM*,0%,·
Cc1c(/C=C/C(=O)c2ccc(C(C)C)cc2)cnn1C,?,?,-15,?,·,-73*
SMILES,TDP1 cell CPT,D3 antag,D3 ag,DT40 TDP1 no CPT,ClpP mod,IL-1B inflam inh
COCCNC(=O)c1ccc(CSc2nc3ccncc3n2Cc2ccccc2)cc1,-3%,·,8,-24%,-4%,·
COc1cccc(C(=O)NCCN2C(=O)S/C(=C/c3cccs3)C2=O)c1OC,-25%,17,3,?,-25%,-25
O=C(Cc1ccccc1[N+](=O)[O-])NCc1ccc(Cl)cc1,-1%,-5,1,-5%,1%,16
C#CCOCCOCCOCCNc1nc(N2CCN(C(=O)CCCCCCCCCCNC(=O)[C@H](CCCCN)n3cc(C)nn3)CC2)nc(N2CCN(C(=O)CCCCCCCCCCNC(=O)[C@H](CCCN=C(N)N)n3cc(C[C@@H](C)CC)nn3)CC2)n1,23µM*,?,-21,12µM*,-4%,-102*
CN(C)c1nc(-c2ccccc2C(F)(F)F)nc2ccccc12,-12%,·,·,-14%,·,·
COc1ccc(CCNC(=O)c2nnn(-c3cc(C)cc(C)c3)c2N)cc1OC,15µM*,-7,-1,?,-4%,-3
COc1ccc2ncc3c(-c4ccc(C)c(C)c4)nn(CC(=O)Nc4ccccc4)c3c2c1,15µM*,·,8,18µM*,31%,·
CCCNC(=O)C1(C)CCCN(Cc2ccccc2Cl)C1 (centres undefined),?,0,5,?,0%,2
COc1ccc(C(OCC(O)CNCCc2ccccc2)c2ccc(OC)cc2)cc1 (centres undefined),23µM*,-58*,-34,18µM*,-2%,-107*
COC(=O)C1=CN(Cc2ccc(OC)c(OC)c2)C=C(C(=O)OC)C1c1ccccc1F,?,86,25,?,4%,13
CC(C)NC(=O)COc1ccc2c(c1)C(=O)CC(C)(C)O2,-2%,-6,2,-9%,5%,-7
Cc1cccc(C(=O)OC(C)C(=O)NCC2CCCCC2)c1O (centres undefined),-3%,13,3,-3%,-21%,-4
